Results filed as inconclusive are left out. Active and inactive are the calls of the source. Rule for the calls: active = hit-call score of the fitted dose curve at least 0.9, where 1 is the maximum; inconclusive = response in the unintended direction; inactive = score below 0.9.
How the values were obtained:
[1] = target: human SRC Proto-Oncogene, Non-receptor Tyrosine Kinase (SRC), SRC (gene 6714) (UniProt P12931); assay: NVS_ENZ_hSRC: NovaScreen (NVS) Enzymatic Assay for human SRC Proto-Oncogene, Non-receptor Tyrosine Kinase (SRC) (AID 2283223)
Summary of the method: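 Compounds passing 30% inhibition at 25 uM (duplicate) were titrated to a top concentration of 50 uM. Enzyme activity read by fluorescence with mobility-shift substrate/product separation after 1 h; DMSO baseline.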

[2] = target: human Tropomyosin Receptor Kinase A (TRKA), NTRK1 (gene 4914) (UniProt P04629); assay: NVS_ENZ_hTrkA: NovaScreen (NVS) Enzymatic Assay for human Tropomyosin Receptor Kinase A (TRKA) (AID 2283224)
Summary of the method: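 Compounds were screened at 25 uM in duplicate, then concentration series to a 50 uM top for those meeting threshold (e.g. 30% inhibition). Enzyme was recombinant human TrkA, incubated 1 h. Product formation was quantified by fluorescence after mobility-shift separation.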

[3] = target: human Vascular Endothelial Growth Factor Receptor 1 (VEGFR1), FLT1 (gene 2321) (UniProt P17948); assay: NVS_ENZ_hVEGFR1: NovaScreen (NVS) Enzymatic Assay for human Vascular Endothelial Growth Factor Receptor 1 (VEGFR1) (AID 2283226)
Summary of the method: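 Kinase activity of recombinant human VEGFR1 was read by fluorescence after electrophoretic separation of product from substrate, 1 h post-dosing; initial duplicate single-point testing at 25 uM, followed by concentration-series follow-up, with DMSO as baseline.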

[4] = target: human Sirtuin 2 (SIRT2), SIRT2 (gene 22933) (UniProt Q8IXJ6); assay: NVS_ENZ_hSIRT2: NovaScreen (NVS) Enzymatic Assay for human Sirtuin 2 (SIRT2) (AID 2283217)
Summary of the method: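 Single-point duplicate screen at 25 uM, then concentration-response (max 50 uM) for chemicals passing threshold. Enzyme activity of recombinant human SIRT2 measured after 1 hr by fluorescence with mobility-shift separation of product; DMSO baseline.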

[5] = target: human Protein Tyrosine Phosphatase Non-receptor Type 4 (PTPN4), PTPN4 (gene 5775) (UniProt P29074); assay: NVS_ENZ_hPTPN4: NovaScreen (NVS) Enzymatic Assay for human Protein Tyrosine Phosphatase Non-receptor Type 4 (PTPN4) (AID 2283208)
Summary of the method: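 Screened in duplicate at 25 uM, with hits then titrated to a top concentration of 50 uM. Recombinant Sf9-derived PTPN4 turnover was read by fluorescence with electrophoretic separation, 1.33 h after compound addition. DMSO served as baseline.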

[6] = target: human Protein Tyrosine Phosphatase Non-receptor Type 9 (PTPN9), PTPN9 (gene 5780) (UniProt P43378); assay: NVS_ENZ_hPTPN9: NovaScreen (NVS) Enzymatic Assay for human Protein Tyrosine Phosphatase Non-receptor Type 9 (PTPN9) (AID 2283209)
Summary of the method: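 Sf9-expressed enzyme in a cell-free assay, fluorescence read 1.33 h after dosing with mobility-shift separation of substrate and product. Tested at 25 uM in duplicate, then up to 50 uM; signal loss versus DMSO.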

[7] = target: human Protein Tyrosine Phosphatase Receptor Type M (PTPRM), PTPRM (gene 5797) (UniProt P28827); assay: NVS_ENZ_hPTPRM: NovaScreen (NVS) Enzymatic Assay for human Protein Tyrosine Phosphatase Receptor Type M (PTPRM) (AID 2283215)
Summary of the method: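 Read-out is fluorescence after electrophoretic separation of substrate and product, taken 1.33 h post-dosing with recombinant enzyme. Compounds screened at 25 uM in duplicate, then concentration series for actives; activity as signal loss relative to DMSO.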

[8] = target: human Protein Tyrosine Phosphatase Receptor Type F (PTPRF), PTPRF (gene 5792) (UniProt P10586); assay: NVS_ENZ_hPTPRF: NovaScreen (NVS) Enzymatic Assay for human Protein Tyrosine Phosphatase Receptor Type F (PTPRF) (AID 2283213)
Summary of the method: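 Cell-free fluorescence enzyme assay with recombinant protein and substrate; product separated by electrophoretic mobility shift. Read 1 h after dosing, single 25 uM duplicate screen, then concentration-response up to 50 uM; loss of signal vs DMSO.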

[9] = target: human Sirtuin 1 (SIRT1), SIRT1 (gene 23411) (UniProt Q96EB6); assay: NVS_ENZ_hSIRT1: NovaScreen (NVS) Enzymatic Assay for human Sirtuin 1 (SIRT1) (AID 2283219)
Summary of the method: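 Cell-free recombinant SIRT1 with a fluorescent substrate; substrate and product separated by electrophoretic mobility shift and read by fluorescence intensity, 1 h after dosing. Primary screen at 25 uM in duplicate; hits re-run in concentration-response up to 50 uM, relative to DMSO.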

[10] = target: Serine/threonine-protein phosphatase PP1-alpha catalytic subunit (Homo sapiens) (UniProt P62136); assay: NVS_ENZ_hPPP1CA: NovaScreen (NVS) Enzymatic Assay for human Protein Phosphatase 1 Aatalytic subunit Alpha (PPP1CA) (AID 2283200)
Summary of the method: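 Chemicals were first screened in duplicate at 25 uM, and those passing threshold (e.g. 30% inhibition) were run as concentration series to 50 uM. Cell-free recombinant protein, 1.33 h read, fluorescent substrate/product mobility-shift detection, normalised to DMSO.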

[11] = target: human Protein Tyrosine Phosphatase Non-receptor Type 1 (PTPN1), PTPN1 (gene 5770) (UniProt P18031); assay: NVS_ENZ_hPTPN1: NovaScreen (NVS) Enzymatic Assay for human Protein Tyrosine Phosphatase Non-receptor Type 1 (PTPN1) (AID 2283201)
Summary of the method: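 Chemicals were first tested in duplicate at 25 uM, and those passing threshold went on to singleton concentration series topping at 50 uM. Recombinant enzyme, specific substrate, product separated by mobility shift, fluorescence read at 1.33 h; activity loss relative to DMSO.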

[12] = target: Tyrosine-protein phosphatase non-receptor type 11 (Homo sapiens) (UniProt Q06124); assay: NVS_ENZ_hPTPN11: NovaScreen (NVS) Enzymatic Assay for human Protein Tyrosine Phosphatase Non-receptor Type 11 (PTPN11) (AID 2283202)
Summary of the method: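 Compounds first tested in duplicate at 25 uM; those reaching ~30% inhibition rerun in singleton concentration-response, top 50 uM. Phosphatase activity measured after 0.5 h by fluorescence with mobility-shift separation, relative to DMSO.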

[13] = target: Tyrosine-protein phosphatase non-receptor type 13 (Homo sapiens) (UniProt Q12923); assay: NVS_ENZ_hPTPN13: NovaScreen (NVS) Enzymatic Assay for human Protein Tyrosine Phosphatase Non-receptor Type 13 (PTPN13) (AID 2283205)
Summary of the method: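 Screened first at a single 25 uM in duplicate; compounds passing the threshold (e.g. 30% inhibition) were rerun in concentration series, top 50 uM. Recombinant enzyme, fluorescent substrate, mobility-shift separation, 0.5 h read. Data fitted as inhibition relative to DMSO.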

[14] = target: Tyrosine-protein phosphatase non-receptor type 14 (Homo sapiens) (UniProt Q15678); assay: NVS_ENZ_hPTPN14: NovaScreen (NVS) Enzymatic Assay for human Protein Tyrosine Phosphatase Non-receptor Type 14 (PTPN14) (AID 2283206)
Summary of the method: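 Fluorescent substrate turnover by recombinant human PTPN14 was measured 0.5 h after compound addition, with substrate and product separated by mobility shift. Single-point screening at 25 uM, then concentration-response up to 50 uM for chemicals meeting threshold (e.g., 30% inhibition).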

[15] = target: human Rho Associated Coiled-coil Containing Protein Kinase 1 (ROCK1), ROCK1 (gene 6093) (UniProt Q13464); assay: NVS_ENZ_hROCK1: NovaScreen (NVS) Enzymatic Assay for human Rho Associated Coiled-coil Containing Protein Kinase 1 (ROCK1) (AID 2283214)
Summary of the method: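 Compounds first run in duplicate at 25 uM against recombinant human ROCK1, then followed in concentration series. Kinase activity was read 1 h post-dosing by fluorescence with mobility-shift separation, as signal loss relative to DMSO.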

[16] = target: Tyrosine-protein phosphatase non-receptor type 12 (Homo sapiens) (UniProt Q05209); assay: NVS_ENZ_hPTPN12: NovaScreen (NVS) Enzymatic Assay for human Protein Tyrosine Phosphatase Non-receptor Type 12 (PTPN12) (AID 2283204)
Summary of the method: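 Single-concentration duplicates (25 uM) preceded singleton concentration-response up to 50 uM for chemicals passing threshold. Cell-free recombinant PTPN12 activity was read 1.33 h after dosing via fluorescence after mobility-shift separation; loss of signal versus DMSO.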

[17] = target: human Protein Tyrosine Phosphatase Non-receptor Type 6 (PTPN6), PTPN6 (gene 5777) (UniProt P29350); assay: NVS_ENZ_hPTPN6: NovaScreen (NVS) Enzymatic Assay for human Protein Tyrosine Phosphatase Non-receptor Type 6 (PTPN6) (AID 2283210)
Summary of the method: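 Recombinant human PTPN6 from SF9 cells, enzyme activity followed by fluorescence after mobility-shift separation of substrate and product at 1.33 h. Chemicals first tested at a single 25 uM in duplicate, then confirmed across concentration series; loss of signal relative to DMSO.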

[18] = target: human Protein Tyrosine Phosphatase Receptor Type B (PTPRB), PTPRB (gene 5787) (UniProt P23467); assay: NVS_ENZ_hPTPRB: NovaScreen (NVS) Enzymatic Assay for human Protein Tyrosine Phosphatase Receptor Type B (PTPRB) (AID 2283211)
Summary of the method: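 Recombinant human PTPRB with a fluorescent substrate, product separated by electrophoretic mobility shift; read 1 h after dosing. Primary screen in duplicate at 25 uM; actives then retested in concentration series; loss of signal versus DMSO.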

[19] = target: human Sirtuin 3 (SIRT3), SIRT3 (gene 23410) (UniProt Q9NTG7); assay: NVS_ENZ_hSIRT3: NovaScreen (NVS) Enzymatic Assay for human Sirtuin 3 (SIRT3) (AID 2283222)
Summary of the method: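 Cell-free enzyme assay with recombinant protein and fluorescent substrate, product separated by electrophoretic mobility shift; read 1 hour after dosing. Screened in duplicate at 25 uM, then singleton concentration-response up to 50 uM; loss of signal versus DMSO.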

[20] = target: rabbit Imidazoline 2 Central (I2C), CKB (gene 100009085) (UniProt P00567); assay: NVS_ENZ_rabI2C: NovaScreen (NVS) Enzymatic Assay for rabbit Imidazoline 2 Central (I2C) (AID 2283228)
Summary of the method: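 Rabbit brain membranes, cell-free; readout by filter-based scintillation counting 1.5 hours after dosing, loss of signal vs DMSO. Initial duplicate test at 25 uM, then concentration-response with 50 uM top concentration.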

Sequence of human Sirtuin 1 (SIRT1), SIRT1 (gene 23411) (Q96EB6 whole entry, looked up): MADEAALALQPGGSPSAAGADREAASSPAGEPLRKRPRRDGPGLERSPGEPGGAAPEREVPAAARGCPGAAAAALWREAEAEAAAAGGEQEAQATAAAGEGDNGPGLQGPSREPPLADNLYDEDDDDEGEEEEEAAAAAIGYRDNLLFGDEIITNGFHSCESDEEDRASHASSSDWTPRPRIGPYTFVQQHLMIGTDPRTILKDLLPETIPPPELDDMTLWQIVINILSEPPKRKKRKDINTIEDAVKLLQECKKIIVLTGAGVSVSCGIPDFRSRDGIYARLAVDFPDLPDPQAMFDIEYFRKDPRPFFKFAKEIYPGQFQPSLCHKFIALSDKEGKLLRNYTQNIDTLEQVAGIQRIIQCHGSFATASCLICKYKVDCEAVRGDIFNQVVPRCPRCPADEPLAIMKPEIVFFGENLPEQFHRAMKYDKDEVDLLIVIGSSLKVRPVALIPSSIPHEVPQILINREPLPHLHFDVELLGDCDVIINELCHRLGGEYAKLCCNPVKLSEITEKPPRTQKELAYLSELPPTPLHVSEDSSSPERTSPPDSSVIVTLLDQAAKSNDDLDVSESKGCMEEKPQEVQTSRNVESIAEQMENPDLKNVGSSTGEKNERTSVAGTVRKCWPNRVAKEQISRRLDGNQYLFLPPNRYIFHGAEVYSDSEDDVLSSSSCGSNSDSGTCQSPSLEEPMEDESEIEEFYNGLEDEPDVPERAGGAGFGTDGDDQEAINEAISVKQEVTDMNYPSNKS
Sequence of human Protein Tyrosine Phosphatase Non-receptor Type 4 (PTPN4), PTPN4 (gene 5775) (P29074 whole entry, looked up): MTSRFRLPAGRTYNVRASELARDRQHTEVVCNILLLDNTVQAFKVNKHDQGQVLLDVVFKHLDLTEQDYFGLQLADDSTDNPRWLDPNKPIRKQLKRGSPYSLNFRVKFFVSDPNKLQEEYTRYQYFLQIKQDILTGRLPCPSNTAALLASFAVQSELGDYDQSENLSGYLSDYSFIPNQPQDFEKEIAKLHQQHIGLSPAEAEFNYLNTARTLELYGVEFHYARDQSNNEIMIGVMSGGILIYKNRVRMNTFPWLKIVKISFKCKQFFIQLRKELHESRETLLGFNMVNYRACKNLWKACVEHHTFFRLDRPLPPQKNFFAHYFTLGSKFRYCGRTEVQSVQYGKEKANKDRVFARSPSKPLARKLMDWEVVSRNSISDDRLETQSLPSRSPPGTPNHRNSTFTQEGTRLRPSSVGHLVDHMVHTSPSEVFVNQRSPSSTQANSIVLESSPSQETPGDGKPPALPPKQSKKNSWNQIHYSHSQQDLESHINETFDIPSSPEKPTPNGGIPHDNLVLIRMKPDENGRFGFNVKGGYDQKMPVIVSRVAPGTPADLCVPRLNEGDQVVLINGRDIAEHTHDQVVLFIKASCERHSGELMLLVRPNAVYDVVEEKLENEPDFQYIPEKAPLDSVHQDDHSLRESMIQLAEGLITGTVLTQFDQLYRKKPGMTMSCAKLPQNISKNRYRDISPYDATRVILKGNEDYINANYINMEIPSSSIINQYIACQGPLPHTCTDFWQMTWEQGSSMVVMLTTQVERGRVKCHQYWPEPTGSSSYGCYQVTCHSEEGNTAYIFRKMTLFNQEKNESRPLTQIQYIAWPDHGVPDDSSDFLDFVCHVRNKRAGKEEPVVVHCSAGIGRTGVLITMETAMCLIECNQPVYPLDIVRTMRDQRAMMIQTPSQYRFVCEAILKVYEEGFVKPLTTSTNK
Sequence of human Protein Tyrosine Phosphatase Receptor Type F (PTPRF), PTPRF (gene 5792) (P10586 whole entry, looked up): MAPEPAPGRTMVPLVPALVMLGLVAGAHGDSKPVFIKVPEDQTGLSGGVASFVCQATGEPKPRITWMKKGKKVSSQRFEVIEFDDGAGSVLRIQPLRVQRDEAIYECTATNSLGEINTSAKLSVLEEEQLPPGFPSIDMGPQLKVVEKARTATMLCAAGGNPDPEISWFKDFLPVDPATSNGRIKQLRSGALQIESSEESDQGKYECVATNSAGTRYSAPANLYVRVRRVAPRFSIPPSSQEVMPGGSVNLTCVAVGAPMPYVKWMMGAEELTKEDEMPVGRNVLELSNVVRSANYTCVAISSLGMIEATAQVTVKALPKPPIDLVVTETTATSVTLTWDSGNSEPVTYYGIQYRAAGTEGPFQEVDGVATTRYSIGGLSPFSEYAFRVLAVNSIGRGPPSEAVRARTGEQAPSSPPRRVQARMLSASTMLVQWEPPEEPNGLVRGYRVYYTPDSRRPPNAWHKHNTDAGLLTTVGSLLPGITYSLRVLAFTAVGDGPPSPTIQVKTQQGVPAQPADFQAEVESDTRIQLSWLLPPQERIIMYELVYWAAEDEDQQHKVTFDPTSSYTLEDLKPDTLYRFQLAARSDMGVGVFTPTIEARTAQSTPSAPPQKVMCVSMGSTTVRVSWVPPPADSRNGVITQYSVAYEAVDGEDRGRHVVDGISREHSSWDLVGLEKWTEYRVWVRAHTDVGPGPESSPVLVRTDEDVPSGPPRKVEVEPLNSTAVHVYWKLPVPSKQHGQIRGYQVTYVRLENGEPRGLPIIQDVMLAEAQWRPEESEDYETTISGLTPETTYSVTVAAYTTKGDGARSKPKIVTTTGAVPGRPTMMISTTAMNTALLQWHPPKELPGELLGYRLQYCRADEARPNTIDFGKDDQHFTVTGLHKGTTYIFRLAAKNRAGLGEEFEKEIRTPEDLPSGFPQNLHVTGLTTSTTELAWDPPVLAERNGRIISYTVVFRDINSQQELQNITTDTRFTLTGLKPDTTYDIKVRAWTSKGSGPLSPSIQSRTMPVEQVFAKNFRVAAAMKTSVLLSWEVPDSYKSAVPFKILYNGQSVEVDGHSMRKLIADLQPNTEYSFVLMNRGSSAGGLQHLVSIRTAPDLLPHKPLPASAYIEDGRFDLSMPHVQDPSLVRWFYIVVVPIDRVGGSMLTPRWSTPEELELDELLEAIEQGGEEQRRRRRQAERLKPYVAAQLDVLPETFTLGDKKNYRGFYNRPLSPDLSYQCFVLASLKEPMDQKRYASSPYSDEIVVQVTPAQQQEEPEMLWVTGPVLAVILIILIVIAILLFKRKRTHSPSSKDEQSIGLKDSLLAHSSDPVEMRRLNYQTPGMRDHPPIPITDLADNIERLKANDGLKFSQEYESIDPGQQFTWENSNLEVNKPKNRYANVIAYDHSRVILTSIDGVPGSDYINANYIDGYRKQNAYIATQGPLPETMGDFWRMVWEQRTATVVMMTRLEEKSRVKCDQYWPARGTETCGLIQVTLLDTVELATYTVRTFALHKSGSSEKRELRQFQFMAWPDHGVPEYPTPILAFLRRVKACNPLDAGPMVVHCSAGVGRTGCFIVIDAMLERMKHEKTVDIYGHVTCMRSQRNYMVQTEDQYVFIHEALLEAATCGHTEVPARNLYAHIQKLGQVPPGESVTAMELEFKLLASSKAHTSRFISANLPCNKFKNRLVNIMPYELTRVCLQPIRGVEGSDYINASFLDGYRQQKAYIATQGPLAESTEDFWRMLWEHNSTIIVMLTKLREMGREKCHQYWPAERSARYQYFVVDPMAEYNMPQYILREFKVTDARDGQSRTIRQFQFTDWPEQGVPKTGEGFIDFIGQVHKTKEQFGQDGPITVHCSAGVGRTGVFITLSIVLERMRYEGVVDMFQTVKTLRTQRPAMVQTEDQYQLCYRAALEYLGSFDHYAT
Sequence of human Protein Tyrosine Phosphatase Non-receptor Type 9 (PTPN9), PTPN9 (gene 5780) (P43378 whole entry, looked up): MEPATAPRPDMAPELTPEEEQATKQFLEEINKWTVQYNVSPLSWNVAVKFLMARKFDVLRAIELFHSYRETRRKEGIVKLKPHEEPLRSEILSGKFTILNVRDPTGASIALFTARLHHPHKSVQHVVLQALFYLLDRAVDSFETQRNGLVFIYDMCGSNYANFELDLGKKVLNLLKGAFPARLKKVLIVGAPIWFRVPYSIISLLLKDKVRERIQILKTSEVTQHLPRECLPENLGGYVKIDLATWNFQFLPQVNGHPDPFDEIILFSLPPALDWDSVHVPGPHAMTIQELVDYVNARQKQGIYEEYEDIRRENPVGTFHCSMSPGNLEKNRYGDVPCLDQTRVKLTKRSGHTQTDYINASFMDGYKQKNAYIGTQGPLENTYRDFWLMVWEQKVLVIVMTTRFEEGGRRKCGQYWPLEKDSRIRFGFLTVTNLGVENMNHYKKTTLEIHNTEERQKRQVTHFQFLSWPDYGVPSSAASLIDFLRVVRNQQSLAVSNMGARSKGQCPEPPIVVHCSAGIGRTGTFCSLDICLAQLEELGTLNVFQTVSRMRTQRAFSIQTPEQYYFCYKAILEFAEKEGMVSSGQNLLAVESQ
Sequence of human Sirtuin 2 (SIRT2), SIRT2 (gene 22933) (Q8IXJ6 whole entry, looked up): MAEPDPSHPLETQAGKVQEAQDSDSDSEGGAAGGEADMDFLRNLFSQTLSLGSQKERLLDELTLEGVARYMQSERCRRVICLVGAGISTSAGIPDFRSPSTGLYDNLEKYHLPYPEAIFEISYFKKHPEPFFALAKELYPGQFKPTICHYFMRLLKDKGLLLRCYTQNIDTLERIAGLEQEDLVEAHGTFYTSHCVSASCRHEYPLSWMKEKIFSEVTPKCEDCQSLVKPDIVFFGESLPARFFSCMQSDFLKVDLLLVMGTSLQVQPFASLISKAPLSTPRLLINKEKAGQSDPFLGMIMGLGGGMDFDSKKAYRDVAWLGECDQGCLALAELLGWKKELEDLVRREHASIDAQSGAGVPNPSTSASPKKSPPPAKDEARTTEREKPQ
Sequence of Serine/threonine-protein phosphatase PP1-alpha catalytic subunit (Homo sapiens) (P62136 whole entry, looked up): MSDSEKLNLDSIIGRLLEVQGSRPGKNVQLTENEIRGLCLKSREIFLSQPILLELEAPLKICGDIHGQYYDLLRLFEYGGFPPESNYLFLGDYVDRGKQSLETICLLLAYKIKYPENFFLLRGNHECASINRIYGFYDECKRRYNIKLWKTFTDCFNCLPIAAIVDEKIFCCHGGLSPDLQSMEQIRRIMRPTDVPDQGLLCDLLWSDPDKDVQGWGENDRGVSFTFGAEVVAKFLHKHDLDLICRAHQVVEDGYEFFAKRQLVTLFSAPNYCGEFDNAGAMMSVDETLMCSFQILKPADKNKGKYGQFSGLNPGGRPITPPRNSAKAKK

## O=C(c1ccc(O)cc1O)c1ccc(O)cc1O
[1]
  AC50: 15 µM (active)
[2]
  AC50: 25 µM (active)
[3]
  AC50: 25 µM (active)

## CC1(C)C(C=C(Cl)Cl)C1C(=O)OCc1cccc(Oc2ccccc2)c1 (centres undefined)
[4]
  outcome: inactive

## COc1nc(C)nc(NC(=O)NS(=O)(=O)c2ccccc2OCCCl)n1
[5]
  outcome: inactive
[6]
  outcome: inactive
[7]
  outcome: inactive

## CCCOC(=O)NCCCN(C)C
[8]
  outcome: inactive

## N#CSCSc1nc2ccccc2s1
[8]
  outcome: inactive
[9]
  AC50: 10.7 µM (active)

## CC(C)CCCCCCc1ccc(O)cc1
[10]
  outcome: inactive
[11]
  outcome: inactive
[12]
  outcome: inactive
[13]
  outcome: inactive
[14]
  outcome: inactive
[6]
  outcome: inactive
[8]
  outcome: inactive
[15]
  outcome: inactive
[7]
  outcome: inactive
[9]
  outcome: inactive
[2]
  outcome: inactive

## Cc1nn(C)c(Oc2ccccc2)c1C=NOCc1ccc(C(=O)OC(C)(C)C)cc1
[4]
  AC50: 6.6 µM (active)

## CN(C)C(=O)Nc1ccc(Cl)c(Cl)c1
[10]
  outcome: inactive
[8]
  outcome: inactive

## CCCN(CCC)c1c([N+](=O)[O-])cc(C(F)(F)F)c(N)c1[N+](=O)[O-]
[16]
  outcome: inactive
[5]
  outcome: inactive
[6]
  AC50: 19.9 µM (active)
[17]
  outcome: inactive
[7]
  outcome: inactive

## S=C([S-])NCCNC(=S)[S-].[Mn+2]
[11]
  AC50: 0.831 µM (active)
[12]
  AC50: 0.144 µM (active)
[16]
  AC50: 0.479 µM (active)
[13]
  AC50: 0.594 µM (active)
[14]
  AC50: 13.8 µM (active)
[5]
  AC50: 0.0035 µM (active)
[6]
  AC50: 0.00231 µM (active)
[17]
  AC50: 34.7 µM (active)
[18]
  AC50: 0.465 µM (active)
[8]
  AC50: 6.35 µM (active)
[7]
  AC50: 8.13 µM (active)
[4]
  AC50: 14.1 µM (active)
[9]
  AC50: 15.4 µM (active)
[19]
  AC50: 7.6 µM (active)
[20]
  outcome: inactive

Reference: PubChem BioAssay (EPA / NIEHS)
